Only some compounds are listed: those with a hit (about 21% of all), similar ones and a draw of the others.
TDP1 cell noCPT – qHTS for Inhibitors of human tyrosyl-DNA phosphodiesterase 1 (TDP1): qHTS in cells in absence of CPT; Potency, µM (titrated, usually from 46.2 µM), without a hit: at the top dose activity change, negative = growth inhibition, usual class: inhibitors; AID 686978, 2013; actives 15% (n = 420,000); DT40 Tdp1-/- hTDP1 cells, no CPT, ATP luminescence, 48 h; note: potency is the fitted concentration of half-maximal effect; % is set by controls: 0 for no effect and ±100 for the full control effect; nearly all actives have a fitted effect of over 55% in size
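DT40 Tdp1-/-;hTDP1 cells, no CPT (DMSO vehicle only), 400 cells/well; compounds pin-transferred; ≥48 hr, 37 °C; CellTiter-Glo 30 min RT dark, luminescence read.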
TDP1 cell CPT – DT40-hTDP1 cell growth loss with CPT | chicken DT40 Tdp1-/-;hTDP1 cells + 20 nM CPT, ATP luminescence, 48 h | Potency, µM (titrated, usually from 46.2 µM), inactives show top-dose activity change, negative = growth inhibition, most hits filed as inhibitors | actives 12% (n = 420,000); note: potency is the fitted concentration of half-maximal effect; % is set by controls: 0 for no effect and ±100 for the full control effect; nearly all actives have a fitted effect of over 55% in size
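Cell growth measured by CellTiter-Glo luminescence after a minimum 48 h, 37 C compound exposure with 20 nM CPT in Tdp1-knockout DT40 cells stably expressing hTDP1, seeded 400/well; qHTS titration format.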
ClpP mod – qHTS Assay for Activators of ClpP | Potency, µM (series often up to 57.5 µM), for the others: at the top dose activity change, negative = active | purified B. subtilis ClpP, FRET peptide cleavage, 20 min | ATP-dependent Clp protease proteolytic subunit (Bacillus subtilis (strain 168)), P80244 | AID 651965, 2013 | actives 1.9% (n = 340,000); active = well fitted falling curve with a large enough effect; inconclusive = small, poorly fitted or top-dose-only effect; inactive = no such curve, though single readings can be large or run the other way; note: potency is the fitted concentration of half-maximal effect; the source files actives as falling curves though it sought activators and does not explain the sign; nearly all actives have a fitted effect of over 65% in size
Target sequence (P80244 whole entry, looked up): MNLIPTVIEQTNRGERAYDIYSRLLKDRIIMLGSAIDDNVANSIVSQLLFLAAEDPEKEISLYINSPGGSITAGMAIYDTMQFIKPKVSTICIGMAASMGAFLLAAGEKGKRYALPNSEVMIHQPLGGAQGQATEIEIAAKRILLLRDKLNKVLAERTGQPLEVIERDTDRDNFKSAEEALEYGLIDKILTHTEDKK
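Purified B. subtilis ClpP, 10 microg/mL final in Tris/HCl pH8 with KCl, BSA, glycerol and Tween-20, cleaved an Abz/nitrotyrosine-quenched decapeptide. Fluorescence (ex 320, em 430) was read at 0 and 20 min at room temperature. Delta was normalized to 5.8 microM ADEP and DMSO/no-enzyme controls.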
DRD3 antagonist – D3 dopamine receptor (human) antagonism; D3R cells, DiscoveRx beta-arrestin luminescence, antagonist mode; stronger effect = lower value; max response, negative = inhibition, %; P35462; AID 652054; actives 2.5% (n = 360,000); in the data active = max response below about -50%; inconclusive = no clear call, values can overlap the other calls; note: % is set by controls: 0 for no effect and ±100 for the full control effect
Target sequence (P35462 whole entry, looked up): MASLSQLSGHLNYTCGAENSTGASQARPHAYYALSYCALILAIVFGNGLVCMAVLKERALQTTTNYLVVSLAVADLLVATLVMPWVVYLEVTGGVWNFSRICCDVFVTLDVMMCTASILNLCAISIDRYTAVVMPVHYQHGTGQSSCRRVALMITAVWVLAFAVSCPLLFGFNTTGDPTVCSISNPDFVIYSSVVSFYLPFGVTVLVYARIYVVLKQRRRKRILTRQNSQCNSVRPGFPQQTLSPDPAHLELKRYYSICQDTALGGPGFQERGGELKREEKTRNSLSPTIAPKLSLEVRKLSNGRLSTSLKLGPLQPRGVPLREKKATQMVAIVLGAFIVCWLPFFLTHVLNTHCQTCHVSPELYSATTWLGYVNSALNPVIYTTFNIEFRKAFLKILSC
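Cells expressing the human receptor were seeded at 1500 cells/well, incubated overnight at 37 degrees C in 5% CO2, then exposed to library compounds with dopamine controls for 90 minutes at 37 degrees C before luminescent detection.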
IL-1B inflam inh – blocks inflammasome-driven IL-1 beta release; actives 4.7% (n = 360,000); activity change, % at 57.5 µM; THP-1 LPS/ATP IL-1B secretion, AlphaLISA, 16 h; stronger effect = lower value; in the data active = activity change below about -50%; inconclusive = mostly about -30% to -49%; note: % is set by controls: 0 for no effect and ±100 for the full control effect
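Secreted IL-1B measured by AlphaLISA bead assay after 16 h compound exposure of THP-1 cells; compounds (final up to 57.5 uM) added 1 h before LPS (250 ng/mL) and ATP (1.25 mM) stimulation; lower signal means less secretion.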
D3 ag – agonists of human D3 dopamine receptor; D3R DiscoveRx beta-arrestin cells, luminescence, 90 min; max activation, %; actives 0.58% (n = 410,000); in the data active = max activation above about 30%; note: 0% is about no effect
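Cells at 1500/well, incubated overnight, then treated with pinned compounds (dopamine as control) for 90 min at 37 degrees C. DiscoveRx reagent added for 30 - 60 minutes at room temperature; luminescence read.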
* = called active by the depositor; ? = inconclusive; · = no result given. Unless noted, calls come from the whole dose curve; as a rule, active = well fitted inhibition curve with a large enough effect; inconclusive = small, poorly fitted or top-dose-only effect; inactive = flat fitted curve, though single readings scatter.

SMILES	TDP1 cell noCPT	TDP1 cell CPT	ClpP mod	DRD3 antagonist	IL-1B inflam inh	D3 ag
CN(C)c1ccc(/C=C/C=C2/C=Cc3ccccc32)cc1	?	?	0%	·	·	·
COc1ccc(-c2csc(NCCc3nc4cc(Cl)c(Cl)cc4n3CCCO)n2)cc1	18µM*	?	-1%	51	-58*	-1
CCOC(=O)c1cnc2cc(C(F)(F)F)ccc2c1Nc1cc(C)ccc1OC	?	-3%	1%	·	·	-18
COc1cc(OC)cc(C(=O)NNC(=S)NC(=O)c2cccnc2)c1	3.7µM*	?	-1%	-20	0	-2
COc1ccccc1N1CCN(C(=O)C2CCCN(S(=O)(=O)c3ccc4c(c3)CCCN4C(C)=O)C2)CC1 (stereo not drawn)	8.2µM*	8.2µM*	1%	7	13	2
c1ccc(CN2CCN(C(c3ccccc3)c3nnnn3Cc3ccccc3)CC2)cc1 (stereo not drawn)	18µM*	?	-5%	0	-58*	-10
CC(=O)c1ccc(N2CCN(C(=O)Nc3cccc(F)c3)CC2)cc1	?	21µM*	-14%	0	-5	1
CN(CC(=O)O)c1ccc(C=O)cc1	-6%	6%	-11%	·	·	·
Cc1ccc2c(Cl)c(C(=O)NCCCN3CCOCC3)sc2c1	-10%	-13%	-4%	-8	-4	0
C=CCN(C(=O)C1=NN(C2CCS(=O)(=O)C2)C(=O)CC1)c1nc(-c2ccc([N+](=O)[O-])cc2)cs1 (stereo not drawn)	18µM*	-2%	·	4	-55*	-2
Oc1ccc(-c2nc3ccccc3s2)c(O)c1	-3%	4%	·	37	33	-3
Cc1ccc(-n2c(SCC(=O)N/N=C/c3ccccc3C(=O)O)nnc2-c2ccccc2)cc1	-4%	-26%	·	7	-4	2
COc1cc(CN(C2CC2)S(=O)(=O)c2ccccc2Br)cc(OC)c1	13µM*	?	-1%	30	4	17
CC(=O)c1c(N2CCN(Cc3ccccc3)CC2)nc(=S)n(Cc2ccccc2)c1C	16µM*	16µM*	-3%	18	6	-7
CCOc1ccccc1NC(=O)Cn1c(=O)n(-c2ccccc2)c(=O)c2c1c1cc(C)ccc1n2C	5%	2%	4%	·	·	-1
CC(C)NCCOCCSc1ccc(Cl)cc1	?	-25%	-1%	-84*	0	-9
CCOc1ccccc1C(=O)NC1CC2CCCC(C1)N2C1CC1 (stereo not drawn)	-24%	-26%	-2%	-24	22	-4
COc1ccc(S(=O)(=O)N(CC(=O)NC(C)c2ccccc2)c2ccc(C)cc2)cc1OC (stereo not drawn)	5.8µM*	?	-2%	·	·	9
CCn1c(SCc2ccc(F)cc2)nnc1C1CCN(S(=O)(=O)c2ccc(OC)cc2)CC1	16µM*	?	0%	18	-23	6
COC(=O)c1cc(C)nc2c1c(=O)nc(SCc1ccccc1F)n2C1CC1	-18%	-3%	0%	·	·	-9
CCOC(=O)C[C@H]1c2cc(F)ccc2S(=O)(=O)N1c1ccccc1	?	?	-2%	-11	28	7
COc1ccc(N2C(=O)c3ccc(C(=O)Nc4ccccc4OC)cc3C2=O)cc1	20%	-6%	-3%	-4	0	3
O=C(NCCN1CCCCC1)c1cc2ccccc2[nH]1	-27%	0%	18µM*	-72*	7	-15
CN1CCCN(Cc2ccc(Cl)cc2Cl)CC1	-22%	-26%	0%	-78*	-5	-34
COc1ccccc1NC(=O)Cn1nnc(-c2ccccc2NC(=O)c2ccco2)n1	?	-14%	32%	12	12	3
SMILES	TDP1 cell noCPT	TDP1 cell CPT	ClpP mod	DRD3 antagonist	IL-1B inflam inh	D3 ag
COc1ccc(S(=O)(=O)NC2CC2)cc1Cl	11%	15%	-6%	3	10	-7
CCCn1nc(C(=O)Nc2nc(-c3ccccn3)cs2)c2ccccc2c1=O	2.3µM*	7.3µM*	0%	31	124	4
COCc1cc(C)n(CC(=O)Nc2ccccc2OC)c(=O)c1C#N	?	?	?	6	-24	2
COc1ccc(Nc2nc3ccccc3nc2NS(=O)(=O)c2ccc(Cl)cc2)cc1OC	?	9.2µM*	-6%	·	·	20
O=C(NCc1cccnc1)c1ccc(S(=O)(=O)N2CCCCCC2)cc1	?	-15%	·	-9	25	-4
O=C(O)CCn1ccc2cc(S(=O)(=O)N3CCCCC3)ccc21	-24%	-4%	-16%	·	·	-6
CC(C)CN(C(=O)C(C)N1C(=O)c2ccccc2C1=O)c1c(N)n(Cc2ccccc2)c(=O)[nH]c1=O (stereo not drawn)	-6%	-2%	-1%	18	8	10
COc1cccc(/C=N/NC(=O)c2[nH]c(C)c(C(=O)N/N=C/c3cccc(OC)c3O)c2C)c1O	3.3µM*	5.2µM*	-3%	16	50	-5
OC(COc1ccccc1)CN1C2=NCCCN2c2ccccc21 (stereo not drawn)	10µM*	?	?	-23	-15	-1
Cn1nc(C(=O)OCC(=O)c2ccc(Br)cc2)c2ccccc2c1=O	-12%	-7%	0%	-27	4	0
COC(=O)[C@@]12C[C@@H](CC(=O)N3CCOCC3)C(=O)N(Cc3ccccc3)C1=CCC(C)(C)C2	?	-7%	1%	-1	23	-14
Cc1cccn2c(=O)c3cc(C#N)c(=NC(=O)c4cccs4)n(CCCOC(C)C)c3nc12	18µM*	?	·	3	-16	2
CCOC(=O)[C@H]1[C@H]2COc3ccccc3[C@@H]2N2C(=O)c3ccc(C)cc3NC(=O)[C@@]12C	?	?	1%	-19	-15	-25
NC(=O)CC(NC(=O)Cc1cccc2ccccc12)c1ccc(NCCc2ccc(F)cc2)c([N+](=O)[O-])c1 (stereo not drawn)	?	?	-2%	?	7	-19
O=c1cc(-c2ccccc2F)nc(-c2ccccc2F)o1	-16%	-19%	-2%	8	0	13
C=C(C)COc1ccc(-c2nc(N)ncc2Oc2ccc(OC)cc2)c(O)c1	29µM*	?	25µM*	?	0	1
Cc1ccc(S(=O)(=O)CCC(=O)Nc2ccc(OC(F)(F)F)cc2)cc1	?	21µM*	2%	·	·	3
COc1ccc(NC2=CC(c3ccccc3)N(c3ccc(OC)cc3)C2=O)cc1 (stereo not drawn)	8.2µM*	?	0%	1	-18	0
COc1ccccc1NC(=S)N(CCCN(C)C)Cc1cc2cc3c(cc2[nH]c1=O)OCO3	-16%	-1%	·	-16	-23	-7

From PubChem BioAssay
